PAFAH2 inh = PAFAH2 (human) inhibition | Q99487 | recombinant PAFAH2, FP-rhodamine activity probe, fluorescence polarization | inhibition, % at 3.39 µM | 340,000 tested, 0.99% active | AID 492956;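 active means inhibition above the mean over all tested compounds plus 3 SD, cut at about 30% in these data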;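 further: inhibitors block probe labeling of enzyme so polarization drops; 0% = enzyme with DMSO and 100% = wells lacking PAFAH2 protein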
PAFAH1B2 inh = PAFAH1B2 (human) inhibition; recombinant PAFAH1B2, FP-rhodamine activity probe, fluorescence polarization; inhibition, % at 3.39 µM; 340,000 tested, 1.2% active; AID 492953;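 active means inhibition above the mean of all tested compounds plus 3 SD, cut at about 24% in these data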;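 further: 0% = enzyme with DMSO and 100% = wells lacking PAFAH1B2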
Target sequence (P68402 whole entry, looked up): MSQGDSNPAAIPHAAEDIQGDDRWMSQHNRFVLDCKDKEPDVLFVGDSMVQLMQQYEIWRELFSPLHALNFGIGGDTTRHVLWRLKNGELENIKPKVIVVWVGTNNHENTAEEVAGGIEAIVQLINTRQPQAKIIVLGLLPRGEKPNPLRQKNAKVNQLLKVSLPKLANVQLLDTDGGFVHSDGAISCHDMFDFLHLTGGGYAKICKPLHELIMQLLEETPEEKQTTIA
TCR CD3 inh = inhibitors of human TCR-CD3 interaction; TAMRA-labeled TCR probe fluorescence, biochemical; inhibition, % at 9.4 µM; AID 651800; 360,000 tested, 0.37% active;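 further: recombinant mutant TCR 2C K166C tagged with TAMRA read by polarization; 0% = receptor in buffer alone and 100% = receptor with positive control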
pPAFAH inh = inhibitors of human plasma PAF acetylhydrolase (pPAFAH). Q13093. recombinant pPAFAH, FP-rhodamine probe fluorescence polarization. inhibition, % at 3.39 µM. 330,000 tested, 1.5% active. AID 463082;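 active means inhibition above the mean inhibition across the screen plus 3 SD, cut at about 25% in these data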;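 further: inhibitors block binding of the rhodamine activity-based probe so polarization drops; 0% = enzyme with DMSO and 100% = wells lacking pPAFAH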
PAFAH1B3 FP inh = PAFAH1B3 (human) inhibition; 340,000 tested, 0.28% active; Q15102; recombinant PAFAH1B3, FP-rhodamine probe, fluorescence polarization; inhibition, % at 3.39 µM;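 active means inhibition above the screen-wide average of all tested compounds plus 3 SD, cut at about 25% in these data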;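 further: 0% = enzyme with DMSO only and 100% = wells lacking PAFAH1B3 protein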
Target sequence (Q15102 whole entry, looked up): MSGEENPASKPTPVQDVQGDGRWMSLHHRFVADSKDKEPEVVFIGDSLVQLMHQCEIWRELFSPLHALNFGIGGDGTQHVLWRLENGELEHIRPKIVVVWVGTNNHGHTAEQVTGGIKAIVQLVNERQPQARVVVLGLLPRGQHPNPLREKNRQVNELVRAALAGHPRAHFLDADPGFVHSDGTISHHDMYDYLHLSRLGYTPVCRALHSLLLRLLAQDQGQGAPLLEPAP
BSA probe FL = interferes with TAMRA-BSA probe, flagging TCR-CD3 hits. shares compounds with TCR CD3 inh. TAMRA-labeled BSA probe fluorescence counterscreen. inhibition, % at 9.4 µM. 1,200 tested, 10% active. AID 652035; in the data active means inhibition above about 23%;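 further: 0% = buffer low control and 100% = reference high control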
TCR-CD3 inh conf = confirmation of human TCR-CD3 interaction inhibitors; shares compounds with TCR CD3 inh; TAMRA-labeled TCR probe fluorescence binding assay; inhibition, % at 9.4 µM; 1,200 tested, 48% active; AID 652036
Numbers without * were called inactive; . = no result shown. Hits are enriched below; roughly 2.7% of the tested compounds scored in any of these assays. Unless noted, no stated cut-off is given here; in the data, active means inhibition above about 19%; inactive means the rest.

SMILES	PAFAH2 inh	PAFAH1B2 inh	TCR CD3 inh	pPAFAH inh	PAFAH1B3 FP inh	BSA probe FL	TCR-CD3 inh conf
O=C(N/N=C/c1ccoc1)c1ccccc1O	12	0	25*	17	5	-19	15
Cc1nn(-c2ccccc2C(=O)O)c(=O)c2ccccc12	-10	2	-8	5	3	.	.
C[C@]12c3[nH]c4ccc(Cl)cc4c3CCN1C(=O)[C@@H](CC(=O)NCCN1CCOCC1)C[C@@H]2C(=O)N1CCCCC1	-2	1	36*	2	6	3	2
CCN(CC)S(=O)(=O)c1cccc(NC(=O)Nc2cccc(C(F)(F)F)c2)c1	-66	-41	24*	-85	-79	15	26*
C/C(=N\NC(=O)c1nnn(-c2nonc2N)c1-c1ccccc1)c1ccccc1O	3	4	49*	13	5	-7	30*
O=C(COC(=O)CCCCCN=C1NS(=O)(=O)c2ccccc21)Nc1ccc(Cl)c(Cl)c1	5	-14	19*	-6	-34	7	10
CC(=O)NCCNc1nc2cc(-c3ccccc3CO)sc2c(=O)n1C	.	.	-4	.	.	.	.
Nc1ccc([N+](=O)[O-])cc1C(=O)NNC(=O)c1ccco1	-1	0	27*	-2	4	-11	32*
Cc1noc(C)c1C(=O)Nc1nc2ccc(Cl)cc2s1	-1	-3	-9	7	-4	.	.
CCCOc1ccc(C(=O)O)cc1	6	10	-5	1	5	.	.
COc1cc(NC(=O)COC(=O)C2CC(O)CN2S(=O)(=O)c2ccc(Cl)cc2)c(C)cc1[N+](=O)[O-] (stereo unspecified)	8	2	-1	.	11	.	.
Cc1ccc(S(=O)(=O)Nc2ccc3c(c2)nc(CCN2CCCC2)n3C)cc1	0	6	-5	0	-3	.	.
CCOc1ccc(NC(=O)NNC(=O)c2cc3ccccc3cc2O)cc1	5	11	11	24	25	.	.
Cc1ccc(C(=O)CSc2nc(-c3ccccc3)ccc2C#N)cc1	4	1	-1	-3	-1	.	.
COc1ccc(/C=C2\SC(=S)N(CCCC(=O)NNC(=O)c3ccccc3O)C2=O)cc1	5	4	31*	15	3	-14	22*
Cc1ccc(NCc2ccccc2OCc2ccccc2F)cc1	1	4	-2	7	-4	.	.
O=C(c1cccc(Cl)c1)N1CCCc2ccccc21	9	8	28*	10	4	28*	16
O=C(NNC(=O)c1cc(Cl)ccc1O)c1ccc(NS(=O)(=O)c2cccs2)cc1	0	8	24*	12	0	-17	17
CCCCCCCC[n+]1cccc(C(=O)N(CC)CC)c1	-2	-1	4	-4	6	.	.
O=C1CCCN1C1CCN(Cc2ccccc2)S(=O)(=O)N1 (stereo unspecified)	.	.	0	.	.	.	.
Cc1cccc(C(=O)NNC(=O)c2ccco2)c1O	-9	-1	19*	1	5	-5	12
CCCN(CC(=O)Nc1ccccc1C)C(=O)C1CC(=O)N(c2ccc(CC)cc2)C1 (stereo unspecified)	3	6	7	-2	8	.	.
Cn1c(=O)c(NCCO)c2c3c(cccc31)C(=O)c1ccccc1-2	58*	41*	71*	95*	41*	117*	80*
Cc1ccccc1C(=O)NNC(=S)NC(=O)c1cccnc1	11	6	26*	-1	2	-3	20*
Cc1ccc(S(=O)(=O)N2CCN(C(=O)COC(=O)COc3ccc(Br)cc3)CC2)c(C)c1	-9	-2	-5	.	-9	.	.
SMILES	PAFAH2 inh	PAFAH1B2 inh	TCR CD3 inh	pPAFAH inh	PAFAH1B3 FP inh	BSA probe FL	TCR-CD3 inh conf
O=C(Nc1ccc(Cl)c(Cl)c1)O/N=C/c1ccncc1	-51	-24	42*	-35	-63	10	20*
COc1ccc(NS(=O)(=O)c2ccc(O)c(C(=O)OCC(=O)N3CCCCC3)c2)cc1	9	13	-2	15	5	.	.
COc1cccc(NC(=O)CN(C)C(=O)c2cccc(NS(=O)(=O)c3ccccc3)c2)c1	2	7	-3	20	10	.	.
O=C(CSc1nnc(CNC(=O)c2c(F)cccc2F)o1)NCCc1ccccc1	3	-1	-3	10	2	.	.
CCN1CCN(CCCNC(=O)CCC(=O)N2CC(C)Oc3ccc(C)cc32)CC1 (stereo unspecified)	0	2	6	-1	8	.	.
O=c1c(OC2OC(CO)C(O)C(O)C2OC2OC(CO)C(O)C(O)C2O)c(-c2ccc(O)cc2)oc2cc(O)cc(O)c12 (stereo unspecified)	1	5	23*	11	3	-4	14
O=S(=O)(c1ccc2nc(-c3ccccc3)[nH]c2c1)N1CCN(c2ccc(Cl)cc2)CC1	-27	-8	38*	-12	-16	-5	10
COc1cccc(C(O)c2ncc(-c3cccc(F)c3)[nH]2)c1 (stereo unspecified)	.	.	-2	.	.	.	.
Nc1ccc2nc3c(=O)n(CCc4ccccc4)c(=O)[nH]c3nc2c1	.	.	27*	17	.	26*	21*
COc1ccc(/C=C/C(=O)OCC(=O)Nc2ccc(S(N)(=O)=O)cc2)cc1OC	2	5	-8	0	-1	.	.
CC(C)(C)NC(=O)C1c2ccccc2OCC(=O)N1Cc1ccc2c(c1)OCO2 (stereo unspecified)	.	.	3	.	.	.	.
COC(=O)c1sccc1NC(=O)Nc1ccc(Cl)c(Cl)c1	-5	-4	34*	0	-8	3	7
C#CC1c2ccccc2CCN1CC=C (stereo unspecified)	.	.	2	.	.	.	.
C=CCNC(=S)NNC(=O)c1cc(O)ccc1O	.	.	38*	6	.	-10	23*
CN(CC(=O)Nc1ccc(F)cc1)C(=O)COC(=O)c1ccc(=O)n(Cc2ccccc2)n1	2	5	87*	29*	3	2	3
O=C(O)c1cccc(NS(=O)(=O)c2ccc(-c3ccc(S(=O)(=O)Nc4cccc(C(=O)O)c4)cc3)cc2)c1	-4	-1	8	-2	-2	.	.
CCOC(=O)Cc1csc(NS(=O)(=O)c2ccc(C(F)(F)F)cc2)n1	.	.	0	1	.	.	.
CCN(CC)Cc1c(O)c(Cl)cc2c3c(c(=O)oc12)CCCC3	2	2	22*	9	1	-4	-2
O=C(CC(=O)c1ccccc1)Nc1ccccc1C(F)(F)F	3	6	-9	4	12	.	.
Brc1cccc(CN2CCN(c3ncc(Cc4ccccc4)cn3)CC2)n1	.	.	11	.	.	.	.
COCC(=O)Nc1ccccc1-c1ccccc1	8	3	-7	2	5	.	.
O=C(CCCN1C(=O)/C(=C/c2cccs2)SC1=S)NNC(=O)c1ccccc1O	14	-3	31*	14	10	-5	31*

From PubChem
